Assay [1] can be described thus: ATG_PPRE_CIS: Attagene CIS-FACTORIAL HepG2 Assay for human Peroxisome Proliferator-activated Response Element (PPRE) (AID 2282958). As to conditions: HepG2 PPRE cis-element reporter, Attagene transcription factor profiling; actives raise or lower the signal. In a few lines:
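HepG2 cells transiently transfected with multiplexed cis-element reporter units measure endogenous transcription factor activity. After 24 h compound exposure, reporter mRNA is quantified by RT-PCR, 6-FAM labeling, HpaI digestion and capillary electrophoresis; bidirectional fits are made against DMSO baseline.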

A short description of assay [2]: ATG_RORE_CIS: Attagene CIS-FACTORIAL HepG2 Assay for human RAR-related Orphan Receptor Element (RORE) (AID 2282959). As to conditions: HepG2 Attagene cis-factorial RORE reporter, mRNA; actives raise or lower the signal. In a few lines:
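HepG2 cells transiently transfected with multiple cis-element reporter transcription units, exposed to chemical for 24 h. Reporter mRNA quantified by RT-PCR, 6-FAM primer-extension labeling, HpaI digestion and capillary electrophoresis; bidirectional fit versus DMSO baseline.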

Assay [3] in a line: ATG_Sox_CIS: Attagene CIS-FACTORIAL HepG2 Assay for human SRY-box transcription factor (SOX) (AID 2282960). As to conditions: HepG2 Attagene cis-factorial SOX reporter, mRNA; actives raise or lower the signal. In a few lines: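 HepG2 cells transiently transfected with cis-element-driven multiple reporter transcription units, dosed 24 h; reporter mRNA measured by RT-PCR, FAM labelling, HpaI digestion and capillary electrophoresis. Bidirectional fit versus DMSO baseline.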

Assay [4] addresses Transcription factor Sp1 (Homo sapiens) (UniProt P08047). As to the kind of experiment: ATG_Sp1_CIS: Attagene CIS-FACTORIAL HepG2 Assay for human Specificity Protein 1 (Sp1) (AID 2282961). The note with it: HepG2 Sp1 cis-reporter transcription, actives raise or lower the signal. In a few lines: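 HepG2 cells transiently transfected with multiple reporter transcription units driven by cis-regulatory elements; Sp1-responsive reporter mRNA measured 24 h after dosing by RT-PCR and capillary electrophoresis fluorescence, fitted bidirectionally against DMSO baseline.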

Assay [5] can be described thus: ATG_SREBP_CIS: Attagene CIS-FACTORIAL HepG2 Assay for human Sterol Regulatory Element Binding (SREBP) (AID 2282962). As to conditions: HepG2 Attagene cis-factorial SREBP reporter, mRNA; actives raise or lower the signal. In a few lines:
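mRNA induction of transfected cis-promoter reporters in HepG2 cells, 24 h post-dose. Detection: RT-PCR with 6-FAM-labelled products, HpaI digest, capillary electrophoresis. DMSO served as negative control and baseline.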

Assay [6] is described as follows: ATG_TA_CIS: Attagene CIS-FACTORIAL HepG2 Assay for human TA Basal Promoter (AID 2282964). The note with it: HepG2 Attagene CIS-factorial TA basal promoter reporter; actives raise or lower the signal. In a few lines:
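Background internal-marker endpoint from a 52-component HepG2 cis-reporter panel. Cells treated 24 h; reporter transcripts quantified via RT-PCR and CE fluorescence against DMSO baseline.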

Assay [7] is described as follows: ATG_TCF_b_cat_CIS: Attagene CIS-FACTORIAL HepG2 Assay for human T-Cell-Factor with beta-catenin (TCF/b-cat) (AID 2282965). As to conditions: HepG2 TCF/beta-catenin cis-reporter transcription, actives raise or lower the signal. In a few lines:
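HepG2 cells transiently transfected with cis-promoter-driven multiplexed reporter units; reporter mRNA measured 24 h after dosing by RT-PCR, FAM labelling, HpaI digestion and capillary electrophoresis. Bidirectional fitting relative to DMSO baseline.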

Assay [8] in a line: ATG_TAL_CIS: Attagene CIS-FACTORIAL HepG2 Assay for human TAL Basal Promoter (AID 2282966).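 Further: background control endpoint measuring basal TAL promoter reporter mRNA not a specific factor.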 As to conditions: HepG2 Attagene cis-factorial TAL promoter reporter; actives raise or lower the signal. In a few lines: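 HepG2 cells were transiently transfected with promoter-driven multiplexed reporter units and dosed for 24 h. Reporter mRNA was measured by RT-PCR with capillary electrophoresis fluorescence; bidirectional fits used DMSO as baseline, serving as a background control.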

The nature of assay [9]: ATG_TGFb_CIS: Attagene CIS-FACTORIAL HepG2 Assay for human Transforming Growth Factor (TGF) (AID 2282967). As to conditions: HepG2 Attagene CIS TGFb reporter, mRNA transcription; actives raise or lower the signal. In a few lines:
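Liver HepG2 line, cis-factorial reporter panel, 24 h dosing. Quantitation: RT-PCR products labeled with 6-FAM, cut with HpaI, resolved by capillary electrophoresis; DMSO-referenced bidirectional analysis.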

The nature of assay [10]: ATG_VDRE_CIS: Attagene CIS-FACTORIAL HepG2 Assay for human Vitamin D Receptor Element (VDRE) (AID 2282968). As to conditions: HepG2 VDRE cis-reporter transcription, actives raise or lower the signal. In a few lines:
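Transiently transfected HepG2 cells carrying cis-regulated reporter transcription units were exposed for 24 h. Reporter mRNA was measured by RT-PCR with fluorescent labelling and capillary electrophoresis, and fitted in both directions against DMSO.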

In assay [11] the target is Nuclear receptor subfamily 1 group I member 3 (Homo sapiens) (UniProt Q14994). The experiment in a line: ATG_CAR_TRANS: Attagene TRANS-FACTORIAL HepG2 Assay for human Constitutive Androstane Receptor (CAR) (AID 2282969; active means hit-call score of the fitted dose curve at least 0.9, where 1 is the maximum;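 further: activators raise reporter mRNA above DMSO so AC50 marks induction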). The note with it: HepG2 Attagene TRANS-FACTORIAL CAR reporter. In a few lines: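 HepG2 cells transiently transfected with GAL4-UAS reporter units; TRANS format reads activity of exogenous chimeric NR-Gal4 protein. After 24 h dosing, reporter mRNA quantified by RT-PCR, 6-FAM labelling and capillary electrophoresis; gain of signal fitted against DMSO.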

For assay [12], the target named is Estrogen receptor (Homo sapiens) (UniProt P03372). The experiment in a line: ATG_ERa_TRANS: Attagene TRANS-FACTORIAL HepG2 Assay for human Estrogen Receptor alpha (ERa) (AID 2282970; active means hit-call score of the fitted dose curve at least 0.9, where 1 is the maximum). As to conditions: HepG2 Attagene TRANS ERa GAL4 reporter, mRNA. In a few lines: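 HepG2 cells transiently transfected with multiplexed GAL4-UAS reporter units; ERa activity read via exogenous chimeric NR-Gal4 protein. After 24 hour compound exposure, reporter mRNA measured by RT-PCR with 6-FAM labelling and capillary electrophoresis; gain-of-signal fitted relative to DMSO.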

In assay [13] the target is X-box-binding protein 1 (Homo sapiens) (UniProt P17861). As to the kind of experiment: ATG_Xbp1_CIS: Attagene CIS-FACTORIAL HepG2 Assay for human X-box Binding Protein 1 (XBP1) (AID 2282972). As to conditions: HepG2 XBP1 cis-element reporter, Attagene multiplex; actives raise or lower the signal. In a few lines: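 Fluorescence-labelled cDNA fragments from reporter transcripts, separated by capillary electrophoresis, give the signal. Source: HepG2 cells transfected with promoter-driven reporter units, harvested 24 h post-dose. DMSO served as reference for bidirectional curve fitting.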

Assay [14] in a line: ATG_GAL4_TRANS: Attagene TRANS-FACTORIAL HepG2 Assay for GAL4 (Internal Marker) (AID 2282976; active means hit-call score of the fitted dose curve at least 0.9, where 1 is the maximum). The note with it: HepG2 Attagene TRANS GAL4 internal marker reporter. In a few lines:
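HepG2 cells transiently transfected with multiplexed GAL4-UAS reporter constructs were dosed for 24 h. Reporter mRNA was measured by RT-PCR, 6-FAM primer extension, HpaI digestion and capillary electrophoresis, and gain of signal was fitted relative to DMSO.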

For assay [15], the target named is Estrogen-related receptor gamma (Homo sapiens) (UniProt P62508). The experiment in a line: ATG_ERRg_TRANS: Attagene TRANS-FACTORIAL HepG2 Assay for human Estrogen-Related Receptor gamma (ERRg) (AID 2282977; active means hit-call score of the fitted dose curve at least 0.9, where 1 is the maximum;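 further: hits increase reporter signal over DMSO so potencies reflect activators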). As to conditions: HepG2 Attagene TRANS reporter, ERRg transactivation. In a few lines: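 HepG2 cells transiently transfected with multiplexed GAL4-UAS reporter units driven by chimeric NR-Gal4 proteins; 24 h exposure. Reporter mRNA quantified by RT-PCR, fluorescent labelling, HpaI digestion and capillary electrophoresis; gain of signal vs DMSO.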

For assay [16], the target named is Glucocorticoid receptor (Homo sapiens) (UniProt P04150). As to the kind of experiment: ATG_GR_TRANS: Attagene TRANS-FACTORIAL HepG2 Assay for human Glucocorticoid Receptor (GR) (AID 2282978; active means hit-call score of the fitted dose curve at least 0.9, where 1 is the maximum;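 further: activators score as hits since higher reporter transcript over DMSO is fitted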). The note with it: HepG2 Attagene TRANS GR reporter, mRNA transcription. In a few lines: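 HepG2 cells transiently transfected with multiplexed reporter units in which chimeric NR-GAL4 proteins drive GAL4-UAS reporters; 24 h compound exposure. Reporter mRNA measured by RT-PCR, 6-FAM labelling, HpaI digestion and capillary electrophoresis; gain-of-signal fitted versus DMSO.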

Assay [17] addresses Signal transducer and activator of transcription 3 (Homo sapiens) (UniProt P40763). As to the kind of experiment: ATG_STAT3_CIS: Attagene CIS-FACTORIAL HepG2 Assay for human Signal Transducer and Activator of Transcription 3 (STAT3) (AID 2282963). As to conditions: HepG2, Attagene cis-factorial STAT3 reporter transcription; actives raise or lower the signal. In a few lines: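 HepG2 cells transiently transfected with multiple cis-element-driven reporter units report endogenous transcription factor activity. After 24 h compound exposure, reporter mRNA is measured by RT-PCR, 6-FAM labelling, HpaI digestion and capillary electrophoresis. Fitted bidirectionally versus DMSO.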

The nature of assay [18]: ATG_M_19_TRANS: Attagene TRANS-FACTORIAL HepG2 Assay for M19 Transcription Factor (Internal Marker) (AID 2282974; active means hit-call score of the fitted dose curve at least 0.9, where 1 is the maximum). The note with it: HepG2 Attagene TRANS-FACTORIAL M19 internal marker reporter. In a few lines:
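HepG2 cells transiently transfected with multiple GAL4-UAS reporter transcription units were exposed to chemicals for 24 h. Reporter mRNA was read by RT-PCR, 6-FAM primer extension, HpaI digestion and capillary electrophoresis; gain of signal fitted relative to DMSO.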

Assay [19] concerns the target Bile acid receptor (Homo sapiens) (UniProt Q96RI1). As to the kind of experiment: ATG_FXR_TRANS: Attagene TRANS-FACTORIAL HepG2 Assay for Farnesoid X Receptor (FXR) (AID 2282979; active means hit-call score of the fitted dose curve at least 0.9, where 1 is the maximum;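 further: hits raise reporter mRNA above DMSO so AC50 marks FXR activation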). The note with it: HepG2 Attagene TRANS FXR-GAL4 reporter transcription. In a few lines: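 HepG2 cells transiently transfected with reporter constructs in which a chimeric FXR-GAL4 protein drives a GAL4-UAS reporter; 24 h compound exposure. Reporter mRNA measured by RT-PCR, FAM labelling, HpaI digestion and capillary electrophoresis; gain-of-signal versus DMSO.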

Assay [20] addresses Steroid hormone receptor ERR1 (Homo sapiens) (UniProt P11474). As to the kind of experiment: ATG_ERRa_TRANS: Attagene TRANS-FACTORIAL HepG2 Assay for human Estrogen-Related Receptor alpha (ERRa) (AID 2282971; active means hit-call score of the fitted dose curve at least 0.9, where 1 is the maximum). As to conditions: HepG2 Attagene TRANS reporter, ERRa transactivation. In a few lines: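 HepG2 cells transiently transfected with multiplexed GAL4-UAS reporter units reading chimeric ERRa-Gal4 activity; 24 h compound exposure. Reporter mRNA measured by RT-PCR, 6-FAM labelling, HpaI digest and capillary electrophoresis; gain of signal fitted versus DMSO baseline.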

Inconclusive results are not listed. Calls of active or inactive are those of the source. How the source made its calls, unless noted: active means hit-call score of the fitted dose curve at least 0.9, where 1 is the maximum; inactive means score below 0.9.

Chain of X-box-binding protein 1 (Homo sapiens) (P17861 whole entry, looked up, the tested form may be a part): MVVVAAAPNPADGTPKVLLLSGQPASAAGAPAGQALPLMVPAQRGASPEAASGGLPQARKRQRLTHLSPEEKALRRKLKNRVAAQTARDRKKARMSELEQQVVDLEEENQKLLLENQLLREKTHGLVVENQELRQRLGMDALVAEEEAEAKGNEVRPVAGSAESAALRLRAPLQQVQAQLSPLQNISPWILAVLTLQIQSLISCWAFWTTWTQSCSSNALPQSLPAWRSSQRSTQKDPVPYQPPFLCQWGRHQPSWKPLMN
Chain of Estrogen-related receptor gamma (Homo sapiens) (P62508 whole entry, looked up, the tested form may be a part): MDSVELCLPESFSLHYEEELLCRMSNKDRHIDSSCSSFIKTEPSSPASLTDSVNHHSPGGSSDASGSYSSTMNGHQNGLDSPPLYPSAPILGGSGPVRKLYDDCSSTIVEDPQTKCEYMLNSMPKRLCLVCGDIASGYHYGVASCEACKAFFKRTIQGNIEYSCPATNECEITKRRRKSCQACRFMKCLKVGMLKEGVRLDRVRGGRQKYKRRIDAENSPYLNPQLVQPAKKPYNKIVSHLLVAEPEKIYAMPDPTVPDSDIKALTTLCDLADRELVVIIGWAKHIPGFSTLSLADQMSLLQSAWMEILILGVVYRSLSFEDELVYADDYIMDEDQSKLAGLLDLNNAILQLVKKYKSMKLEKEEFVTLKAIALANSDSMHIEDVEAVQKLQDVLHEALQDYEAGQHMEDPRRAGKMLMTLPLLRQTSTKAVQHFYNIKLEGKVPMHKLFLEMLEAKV
Chain of Transcription factor Sp1 (Homo sapiens) (P08047 whole entry, looked up): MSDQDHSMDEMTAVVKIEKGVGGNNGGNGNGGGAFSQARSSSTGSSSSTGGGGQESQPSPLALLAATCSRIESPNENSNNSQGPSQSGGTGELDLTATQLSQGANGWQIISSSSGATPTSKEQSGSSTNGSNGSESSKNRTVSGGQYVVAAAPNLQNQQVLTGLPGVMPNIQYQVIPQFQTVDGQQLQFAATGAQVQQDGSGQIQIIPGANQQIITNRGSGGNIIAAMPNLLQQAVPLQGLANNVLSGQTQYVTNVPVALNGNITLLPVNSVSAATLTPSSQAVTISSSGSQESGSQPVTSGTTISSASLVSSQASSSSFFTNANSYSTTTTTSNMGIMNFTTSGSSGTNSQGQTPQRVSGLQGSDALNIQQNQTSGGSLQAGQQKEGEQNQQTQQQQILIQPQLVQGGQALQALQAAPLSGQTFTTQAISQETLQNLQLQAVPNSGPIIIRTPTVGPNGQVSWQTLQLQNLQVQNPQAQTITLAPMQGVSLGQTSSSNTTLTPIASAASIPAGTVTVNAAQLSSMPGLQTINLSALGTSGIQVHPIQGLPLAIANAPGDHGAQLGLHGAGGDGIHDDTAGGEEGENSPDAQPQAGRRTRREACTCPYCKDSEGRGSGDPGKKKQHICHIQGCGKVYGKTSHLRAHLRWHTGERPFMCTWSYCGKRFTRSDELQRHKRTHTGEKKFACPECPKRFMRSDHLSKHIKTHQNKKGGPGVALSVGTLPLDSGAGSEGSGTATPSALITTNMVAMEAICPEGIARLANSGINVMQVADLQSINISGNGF
Chain of Estrogen receptor (Homo sapiens) (P03372 whole entry, looked up, the tested form may be a part): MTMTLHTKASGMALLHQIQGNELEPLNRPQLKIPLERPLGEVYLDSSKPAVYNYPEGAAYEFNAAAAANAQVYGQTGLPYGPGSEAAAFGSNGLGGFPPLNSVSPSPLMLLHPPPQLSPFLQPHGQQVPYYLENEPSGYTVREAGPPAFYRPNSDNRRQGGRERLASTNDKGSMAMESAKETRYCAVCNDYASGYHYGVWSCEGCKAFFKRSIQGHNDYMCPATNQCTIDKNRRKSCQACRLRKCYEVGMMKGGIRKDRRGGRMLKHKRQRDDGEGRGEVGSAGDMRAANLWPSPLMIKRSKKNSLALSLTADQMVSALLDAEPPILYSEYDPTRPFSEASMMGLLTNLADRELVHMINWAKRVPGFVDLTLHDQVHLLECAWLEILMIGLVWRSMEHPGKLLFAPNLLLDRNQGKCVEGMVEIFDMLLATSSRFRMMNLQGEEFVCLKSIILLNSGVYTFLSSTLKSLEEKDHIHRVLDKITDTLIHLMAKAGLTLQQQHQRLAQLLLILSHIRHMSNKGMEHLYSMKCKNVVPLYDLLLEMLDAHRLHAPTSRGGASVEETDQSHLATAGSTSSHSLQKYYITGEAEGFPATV
Chain of Bile acid receptor (Homo sapiens) (Q96RI1 whole entry, looked up, the tested form may be a part): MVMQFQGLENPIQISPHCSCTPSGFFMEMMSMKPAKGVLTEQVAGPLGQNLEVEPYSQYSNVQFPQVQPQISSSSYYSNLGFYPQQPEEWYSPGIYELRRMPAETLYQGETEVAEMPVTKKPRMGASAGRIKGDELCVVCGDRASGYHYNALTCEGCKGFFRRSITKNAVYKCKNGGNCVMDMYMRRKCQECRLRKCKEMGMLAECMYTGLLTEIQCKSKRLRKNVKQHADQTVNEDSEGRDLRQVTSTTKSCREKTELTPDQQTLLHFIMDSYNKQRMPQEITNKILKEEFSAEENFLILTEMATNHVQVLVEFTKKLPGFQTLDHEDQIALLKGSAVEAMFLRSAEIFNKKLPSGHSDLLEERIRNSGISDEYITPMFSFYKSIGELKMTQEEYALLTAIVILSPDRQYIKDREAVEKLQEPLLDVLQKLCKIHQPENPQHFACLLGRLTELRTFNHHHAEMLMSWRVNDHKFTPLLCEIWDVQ
Chain of Signal transducer and activator of transcription 3 (Homo sapiens) (P40763 whole entry, looked up): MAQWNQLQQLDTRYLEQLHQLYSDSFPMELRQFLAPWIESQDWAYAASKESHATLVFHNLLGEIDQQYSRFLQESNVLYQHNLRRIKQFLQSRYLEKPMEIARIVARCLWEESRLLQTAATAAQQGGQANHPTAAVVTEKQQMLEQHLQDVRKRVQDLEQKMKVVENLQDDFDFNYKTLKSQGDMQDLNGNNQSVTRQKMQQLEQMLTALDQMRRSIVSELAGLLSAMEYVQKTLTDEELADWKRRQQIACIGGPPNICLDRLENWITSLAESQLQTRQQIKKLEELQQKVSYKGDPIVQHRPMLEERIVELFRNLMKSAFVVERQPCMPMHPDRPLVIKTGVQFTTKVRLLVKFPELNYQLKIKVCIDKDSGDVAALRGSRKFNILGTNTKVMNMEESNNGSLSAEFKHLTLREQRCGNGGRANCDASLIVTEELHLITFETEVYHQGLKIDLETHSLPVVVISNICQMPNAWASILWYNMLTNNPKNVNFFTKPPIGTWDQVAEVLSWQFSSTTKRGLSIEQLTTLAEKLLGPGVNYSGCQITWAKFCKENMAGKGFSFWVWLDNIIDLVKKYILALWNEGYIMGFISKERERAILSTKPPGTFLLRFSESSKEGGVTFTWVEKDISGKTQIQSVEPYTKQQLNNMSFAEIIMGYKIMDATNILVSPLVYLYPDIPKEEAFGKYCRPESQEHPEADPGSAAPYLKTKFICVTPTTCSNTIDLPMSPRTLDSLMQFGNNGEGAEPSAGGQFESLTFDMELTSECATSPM
Chain of Glucocorticoid receptor (Homo sapiens) (P04150 whole entry, looked up, the tested form may be a part): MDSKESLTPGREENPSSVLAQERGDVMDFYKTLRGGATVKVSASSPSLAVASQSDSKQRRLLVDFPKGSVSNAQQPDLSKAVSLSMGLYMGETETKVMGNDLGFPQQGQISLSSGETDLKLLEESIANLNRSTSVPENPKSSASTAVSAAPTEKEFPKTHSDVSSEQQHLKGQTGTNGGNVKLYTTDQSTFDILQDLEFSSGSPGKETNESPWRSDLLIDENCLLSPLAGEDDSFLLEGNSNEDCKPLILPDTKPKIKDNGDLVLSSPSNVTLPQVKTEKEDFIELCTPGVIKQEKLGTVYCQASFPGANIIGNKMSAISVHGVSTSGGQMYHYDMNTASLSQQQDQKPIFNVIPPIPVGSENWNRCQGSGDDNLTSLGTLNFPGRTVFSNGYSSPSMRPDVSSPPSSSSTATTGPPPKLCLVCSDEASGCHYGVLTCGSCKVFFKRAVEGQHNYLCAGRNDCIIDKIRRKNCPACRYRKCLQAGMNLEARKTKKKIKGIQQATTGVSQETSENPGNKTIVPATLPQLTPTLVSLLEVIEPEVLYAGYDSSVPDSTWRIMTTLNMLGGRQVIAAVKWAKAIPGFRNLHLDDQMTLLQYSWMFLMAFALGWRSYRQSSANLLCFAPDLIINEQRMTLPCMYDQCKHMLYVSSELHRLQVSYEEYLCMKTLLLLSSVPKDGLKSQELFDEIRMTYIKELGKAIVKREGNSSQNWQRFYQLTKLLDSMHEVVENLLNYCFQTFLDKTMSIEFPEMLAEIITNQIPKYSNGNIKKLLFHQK
Chain of Nuclear receptor subfamily 1 group I member 3 (Homo sapiens) (Q14994 whole entry, looked up, the tested form may be a part): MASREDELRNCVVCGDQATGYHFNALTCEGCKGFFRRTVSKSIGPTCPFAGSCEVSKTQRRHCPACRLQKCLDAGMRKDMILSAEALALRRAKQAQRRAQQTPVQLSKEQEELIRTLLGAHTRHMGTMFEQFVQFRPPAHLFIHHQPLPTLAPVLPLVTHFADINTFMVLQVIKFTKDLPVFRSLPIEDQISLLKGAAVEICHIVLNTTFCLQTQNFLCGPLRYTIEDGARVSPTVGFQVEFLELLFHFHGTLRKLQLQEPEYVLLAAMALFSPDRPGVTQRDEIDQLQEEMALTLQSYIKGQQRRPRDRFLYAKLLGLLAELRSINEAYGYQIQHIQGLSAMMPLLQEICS
Chain of Steroid hormone receptor ERR1 (Homo sapiens) (P11474 whole entry, looked up, the tested form may be a part): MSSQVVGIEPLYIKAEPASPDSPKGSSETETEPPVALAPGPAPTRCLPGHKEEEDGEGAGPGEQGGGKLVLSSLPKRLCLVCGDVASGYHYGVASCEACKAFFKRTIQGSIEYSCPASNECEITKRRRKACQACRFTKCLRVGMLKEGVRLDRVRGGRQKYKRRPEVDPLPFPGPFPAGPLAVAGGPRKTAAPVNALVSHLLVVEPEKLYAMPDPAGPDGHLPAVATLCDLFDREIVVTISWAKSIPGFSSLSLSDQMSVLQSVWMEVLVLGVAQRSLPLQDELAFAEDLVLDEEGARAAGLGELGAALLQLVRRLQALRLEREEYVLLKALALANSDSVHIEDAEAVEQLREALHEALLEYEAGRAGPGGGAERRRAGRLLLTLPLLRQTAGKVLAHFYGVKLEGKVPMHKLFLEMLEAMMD

In the case of `O=S(=O)(c1ccc(Cl)cc1)c1ccc(Cl)cc1`, the compound was called inactive in assay [1], in assay [2], in [3], in assay [4], in assay [5] and in assay [6]. Further, the compound was called inactive in [7], in assay [8], in assay [9], in [11], in assay [12] and in assay [13]. For the same compound, the outcome in assay [14], in [15] and in assay [16] was inactive. For the same compound, the half-maximal activity concentration (AC50) (in general, the concentration at which the activity in the assay is half-maximal) in assay [10] is 27.2 µM (active).

On to `C[C@H]1O[C@@H](O[C@H]2[C@@H](O)C[C@H](O[C@H]3[C@@H](O)C[C@H](O[C@H]4CC[C@@]5(C)[C@H](CC[C@@H]6[C@@H]5CC[C@]5(C)[C@@H](C7=CC(=O)OC7)CC[C@]65O)C4)O[C@@H]3C)O[C@@H]2C)C[C@H](O)[C@@H]1O`, for which the result in [1], in assay [2], in assay [3], in assay [6], in assay [7] and in assay [9] was inactive. Moreover, the outcome in assay [10] and in assay [12] was inactive. For the same compound, the AC50 in assay [4] is 3.3 µM (active); in [5], 7.83 µM (active); in assay [17], 0.196 µM (active); in [13] it was 0.497 µM (active).

`CCc1ccccc1C`: the outcome in assay [1], in [2], in assay [3], in assay [4], in assay [5] and in [17] was inactive. Also, the outcome in assay [7], in assay [8], in [9], in [10], in [13] and in assay [18] was inactive. Also, the outcome in assay [14], in [15] and in assay [19] was inactive.

On to `CCOP(=S)(OCC)SCCS(=O)(=O)CC`, for which the call in assay [1], in [2], in assay [3], in assay [4], in assay [5] and in assay [6] was inactive. For the same compound, the result in assay [7], in [8], in assay [9], in assay [10], in [12] and in assay [20] was inactive. Moreover, the outcome in [13], in [18], in assay [15], in [16] and in assay [19] was inactive.
